Measured values reported in ChEMBL document CHEMBL3433997, “St. Jude Leishmania screening dataset” (2016).
“And” between values parts separate entries of the source, which are not always exact repeats. Equal values may be shown once.

biological target: Glucose transporter (Leishmania mexicana) (UniProt O61059); test: ST_JUDE_LEISH: Cytotoxicity at 2uM final concentration against transgenic Leishmania Mexicana promastigotes LmGT2 that are glucose transport deficient and complemented with the L. Mexicana glucose transporter 2. Activity is measured by DNA content using SYBR green in vitro; assay type: functional

SMILES	inhibition
COc1cccc(/C=C/C(=O)NC2CCC(CN3CCC(c4c[nH]c5ccccc45)CC3)CC2)c1 (centres undefined)	3.07% and -2.7%
CNCCN(C)C(=O)Oc1c(Br)c(C)nc(C)c1-c1ccc(Oc2ccc(OC(F)(F)F)cc2)cc1	5.59%
COc1ccc(CC(C)NCC(O)c2cccc(C(F)(F)F)c2)cc1F (centres undefined)	0.11%
CN1CC[C@H](N(Cc2ccccc2F)c2ccc(C#N)c(Cl)c2)C1	4.63%
CCCc1ccc2c(c1O)CCC(N(CCC)CCC)C2 (centres undefined)	2.48%
COc1cc(C=CC(=O)N2CCC(CN3CCC(c4c[nH]c5ccccc45)CC3)CC2)cc(OC)c1	-2.69%
CC[C@H]1CN2CC[C@H]1C[C@H]2[C@H](O)c1cc(-c2ccccc2C(F)(F)F)nc2ccc(OC)cc12	-1.22%
Cc1[nH]c2ccc(O)cc2c1C1CCN(CC2CCC(NC(=O)/C=C/c3ccc(Cl)c(Cl)c3)CC2)CC1 (centres undefined)	0.57%
O=C(CCC(=O)c1ccc2c3c(cccc13)CC2)NC1CCC(CN2CCC(c3c[nH]c4ccccc34)CC2)CC1 (centres undefined)	4.96%
Cc1ccc(CC(C)NCC(O)c2cccc(C#N)c2)cc1 (centres undefined)	9.79%
CC[C@H]1CN2CC[C@@H]1C[C@H]2[C@H](O)c1cc(-c2cccnc2)nc2ccc(OC)cc12	4.02%
COc1cccc(C2(C)CCN(CCCCNC(=O)c3ccc(NC(=O)c4ccc(Cl)cc4)cc3)CC2)c1	-3.4%
O=C(C=Cc1ccc(-c2ccccc2)cc1)NC1CCC(CN2CCC(c3c[nH]c4ccccc34)CC2)CC1 (centres undefined)	6.53% and 3.78%
CC(Cc1ccc(CSC(C)C)cc1)NCC(O)c1cccc(Cl)c1 (centres undefined)	3.37%
C=C[C@H]1CN2CC[C@H]1C[C@H]2[C@H](OS(=O)(=O)O)c1ccnc2ccccc12	9.07%
COc1c(F)cc(CC(C)NCC(O)c2cccc(Cl)c2)cc1F (centres undefined)	-3.56%
CC[C@H]1CN2CC[C@@H]1C[C@H]2[C@H](O)c1ccnc2ccc(OC)cc12	3.26%
O=C(/C=C/c1ccc(Cl)c(Cl)c1)NC1CCC(CN2CCC(c3c[nH]c4ccc(O)cc34)CC2)CC1 (centres undefined)	-2.67% and 3.13%
CC(=O)C1(c2ccccc2)CCN(CCC2(c3ccc(Cl)c(Cl)c3)CN(C(=O)Nc3cccc(C(F)(F)F)c3)CCO2)CC1 (centres undefined)	3.14%
Cc1[nH]c2ccccc2c1C1=CCN(CCCCC23CCCc4cccc(c42)NC3=O)CC1 (centres undefined)	2.47%

SMILES	inhibition
O=C(NC1CCC(CN2CCC(c3c[nH]c4ccccc34)CC2)CC1)c1cc(-c2ccccc2Cl)oc1C(F)(F)F (centres undefined)	0.55%
O=C(/C=C/c1cc(C(F)(F)F)ccc1F)N1CCC(CN2CCC(c3c[nH]c4ccccc34)CC2)CC1	-1.26%
COc1ccc(C2CNCc3c2cc(OC)c(OC)c3Cl)cc1 (centres undefined)	-0.73%
CCCCCSc1cc(O)c(C(CNC)C(C)C)cc1OC (centres undefined)	-2.39%
O=P(O)(O)Oc1c(Br)cc(Br)cc1-c1cc(Br)cc(Br)c1O	0.55%
Cc1cccc2c(C3CCN(CC4CCC(NC(=O)/C=C/c5ccc(Cl)c(Cl)c5)CC4)CC3)c[nH]c12 (centres undefined)	8.09%
COCC(=O)N(Cc1ccccc1-c1cccc(CNCCc2ccccc2)c1)C1CCN(Cc2ccccc2)CC1	3.9%
CC(=O)Nc1ccc2[nH]cc(C3CCN(CC4CCC(NC(=O)/C=C/c5ccc(Cl)c(Cl)c5)CC4)CC3)c2c1 (centres undefined)	0.33% and -0.43%
CC1=C(C(=O)NC2CCC(CN3CCC(c4c[nH]c5ccccc45)CC3)CC2)Cc2ccccc21 (centres undefined)	-4.68% and 10.4%
Cc1ccc(C2(O)CC3CCC(C2)N3C)cc1 (centres undefined)	3.25%
Cc1ccc(CC(C)NCC(O)c2cccc(C(F)(F)F)c2)c(C)c1 (centres undefined)	0.75%
Cc1cc(N)nc2ccc(CNCCc3ccccc3Br)cc12	1.79%
CC1(C)CCCN(C(=O)Cc2ccc3c(c2)CCCC3)C1CN1CC=CC1 (centres undefined)	8.93%
O=C(NCc1ccc(S(=O)(=O)N2CCC(CN3CCC(c4c[nH]c5ccccc45)CC3)CC2)s1)c1ccccc1	3.02%
CC(C)CCNC(=O)c1cc(C(=O)c2cc(F)ccc2O)cn(CCC(C)C)c1=O	6.46%
COC(=O)/C=C/c1ccc(CC(C)NCC(O)c2cccc(Br)c2)cc1 (centres undefined)	0.91%
CCCCCc1cc(O)c2c3c(c(=O)oc2c1)CN(C)CC3	1.87%
Cc1cc(NC(=O)[C@@H](Nc2ccc(C#N)c3ccccc23)C2CCCCC2)ccc1F	-0.25%
Cn1cc(CN2CCC(CCOC(c3ccccc3)c3ccccc3)CC2)cn1	5.33%
